Potency data for 40 molecules are collected here from PubChem BioAssay (NCATS).

Inconclusive results are not listed. Where a call stands in place of a potency, no number is given. The source made the active and inactive calls. Calls come from the whole dose curve; as a rule, active = well fitted inhibition curve with a large enough effect; inconclusive = small, poorly fitted or top-dose-only effect; inactive = flat fitted curve, though single readings scatter.
Potency is the fitted concentration of half-maximal effect.

In the test the target is Dual specificity protein kinase CLK4 (Homo sapiens) (UniProt Q9HAZ1). The test is described as follows: qHTS Assay for Inhibitors of CDC-like Kinase 4 (ADP-FP Assay) (AID 1795). Note: nearly all actives have a fitted effect of over 60% in size. The settings on record: Transcreener ADP fluorescence polarization; series mostly up to 50 µM. Here is the method: NIH Molecular Libraries Probe Production Centers Network [MLPCN] NIH Chemical Genomics Center [NCGC] MLPCN Grant: 1R03MH084827-01 Assay Submitter (PI): Tom Misteli NCGC Assay Overview: Clk4 (Invitrogen cat # PV3839) was assayed using ATP and the RS repeat peptide (AnaSpec cat # 61722) as substrates using Transcreener (trade mark), a competitive fluorescence polarization (FP) assay. For the present assay, we used the Orange TranscreenerTM ADP2 (BellBrooks Labs, Madison, Wis) detection system to monitor ADP production in the kinase reaction. […] This allows the ADP tracer to freely rotate leading to a decrease in the observed FP value. The amount of ADP produced can then be calculated using a calibration curve. The positive control for the assay was TG003 (Sigma-Aldrich, cat # 300801-52-9) which is a Clk4 inhibitor [2].
Chain of Dual specificity protein kinase CLK4 (Homo sapiens) (Q9HAZ1 whole entry, looked up): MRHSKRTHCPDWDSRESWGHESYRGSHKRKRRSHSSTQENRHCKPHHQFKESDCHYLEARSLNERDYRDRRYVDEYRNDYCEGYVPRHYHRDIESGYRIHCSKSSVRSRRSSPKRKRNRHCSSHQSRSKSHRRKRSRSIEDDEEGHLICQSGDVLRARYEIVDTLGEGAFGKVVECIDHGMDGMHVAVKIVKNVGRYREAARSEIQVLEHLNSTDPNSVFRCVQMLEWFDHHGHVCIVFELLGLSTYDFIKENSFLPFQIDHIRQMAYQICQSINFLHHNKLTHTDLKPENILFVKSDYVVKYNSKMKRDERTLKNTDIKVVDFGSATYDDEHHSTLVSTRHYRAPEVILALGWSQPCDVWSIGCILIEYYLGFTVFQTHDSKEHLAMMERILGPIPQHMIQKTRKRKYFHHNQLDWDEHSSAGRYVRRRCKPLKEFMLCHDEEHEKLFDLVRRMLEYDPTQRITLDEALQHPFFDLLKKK
NCGC Assay Protocol Summary: Two uL/well of substrate-buffer solution (100 uM RS peptide, 1 uM ATP, 25 mM Tris pH7.5, 10 mM MgCl2, 0.5 mM EGTA, 2.5 mM DTT, 0.01% Triton X-100 final concentration) was dispensed into 1,536-well assay plates (Greiner, solid black medium-binding plates) with Aurora Discovery BioRAPTR Flying Reagent Dispenser (FRD; Beckton-Dickenson). Using a Kalypsys pin tool equipped with a 1,536-pin tool, 23 nL of compound solution was transferred to the assay plate. Two uL/well Clk4-buffer solution (6.25 nM Clk4, 25 mM Tris pH 7.5, 10 mM MgCl2, 0.5 mM EGTA, 2.5 mM DTT, 0.01% Triton X-100, final concentration) was then added using the FRD yielding a total kinase reaction volume of 4 uL/ well. Then 4 uL/well of detection mixture (4 nM orange fluorescent tracer, 1 ug/mL ADP antibody, final concentration) was then added after an hour and the polarization signal was measured using the EnVision plate reader (PerkinElmer, Waltham, MA) after 30 min of room temperature incubation using the following filters and program settings: BODIPY TMR FP dual Enh mirror (barcode 682); BODIPY-TMR 531 (barcode 105) excitation; BODIPY-TMR FP P/S polarized 595 nm filters (barcodes 210 and 211, respectively); 100% light; 150 flashes; 1.35 G-factor; Detector gains were 685 for the 1st detector; 630 for the 2nd detector.
A general note: In qHTS, concentration-response curves come from the screen itself.
Regarding `Cc1noc(C)c1-c1nccc(NCCN2CCOCC2)n1`, the Potency entry was “inactive”.
On to `COc1cccc(Cn2c(=O)c(-c3cc(F)cc(F)c3)nc3cnc(N4CCNCC4)nc32)c1`, for which the Potency result is “inactive”.
As for `COc1ccccc1CNc1nc(-c2cccc(C#N)c2)nc2ccccc12`, the entry is “inactive”.
As for `CN(C)Cc1ccccc1-c1nccc(N(C)Cc2ccco2)n1`, the Potency entry was “inactive”.
As for `c1cncc(-c2ccc3ncnc(NC4CCNCC4)c3c2)c1`, the figure is 12.6 µM (active); as for `COc1ccc(-c2nc3cnc(N4CCN(C)CC4)nc3n(C)c2=O)cc1`, “inactive”; as for `Cn1cc(-c2nc3cnc(N4CCNCC4)nc3n(Cc3ccc(F)cc3)c2=O)c2ccccc21`, “inactive”.
As for `O=c1c(-c2ccc(Cl)cc2)nc2cnc(Nc3ccccc3)nc2n1C[C@H]1CCCO1`, the entry is “inactive”; as for `CN1CCN(c2ncc3nc(-c4cc(F)cc(F)c4)c(=O)n(CCC#N)c3n2)CC1`, “inactive”.
As to `CN1CCN(c2ncc3nc(-c4cn(C)c5ccccc45)c(=O)n(-c4ccccc4)c3n2)CC1`, the Potency result was “inactive”.
On to `COc1ccccc1-c1nccc(NCc2cccnc2)n1`, for which the Potency entry is “inactive”.
The result for `CN(C)c1ccc(-c2cncnc2Nc2ccc(F)cc2)cc1` reads “inactive”; that for `CN(C)C(=O)c1ccc(-c2ccc3ncnc(Nc4ccccc4)c3c2)cc1`, “inactive”.
In the case of `COCCn1c(=O)c(C)nc2cnc(OC)nc21`, the Potency entry was “inactive”.
In the case of `COc1ccc(CNc2ncncc2-c2cccc(NS(C)(=O)=O)c2)c(OC)c1`, the Potency result was “inactive”.
For `COCCn1c(=O)c(-c2ccccc2)nc2cnc(N(C)C)nc21`, the Potency entry was “inactive”.
The result for `COc1ccc(-c2nc3cnc(N4CCOCC4)nc3n(Cc3cccc(OC)c3)c2=O)cc1` reads “inactive”; that for `COc1ccc(-n2c(=O)c(CCc3ccccc3)nc3cnc(N4CCOCC4)nc32)cc1`, “inactive”; that for `COc1ccc(-c2nc3cncnc3n(-c3ccccc3)c2=O)cc1`, “inactive”.
As for `COc1cccc(Cn2c(=O)cnc3cnc(OC)nc32)c1`, the entry is “inactive”.
As for `CN(Cc1ccco1)c1ncncc1-c1cccc(NS(C)(=O)=O)c1`, the entry is “inactive”.
As for `COc1cccc(Cn2c(=O)cnc3cnc(OCc4ccccc4)nc32)c1`, the Potency result was “inactive”.
As for `FC(F)(F)c1ccccc1-c1cncnc1-n1ccnc1`, the entry is “inactive”; as for `COc1ccccc1-c1cncnc1N1CCN(C)CC1`, “inactive”.
As for `COc1ccc(CNc2ncnc3ccc(-c4ccc5c(c4)OCO5)cc23)c(OC)c1`, the figure is 0.398 µM (active); as for `COc1cccc(-c2cncnc2NCc2cccnc2)c1`, “inactive”; as for `CCNc1ncc2nc(-c3cccc(C#N)c3)c(=O)n(Cc3cccc(OC)c3)c2n1`, “inactive”.
The result for `FC(F)(F)c1ccccc1-c1cc(NCc2cccs2)ncn1` reads “inactive”; that for `CCNc1ncc2nc(-c3cn(C)c4ccccc34)c(=O)n(Cc3ccc(F)cc3)c2n1`, “inactive”; that for `CS(=O)(=O)Nc1cccc(-c2cncnc2NCc2cccnc2)c1`, “inactive”.
In the case of `Cc1noc(C)c1-c1nc(NCc2cccs2)c2ccccc2n1`, the Potency result was “inactive”.
Take `COc1ccccc1CNc1ncncc1-c1cccc(NS(C)(=O)=O)c1`: the Potency entry is “inactive”.
Take `O=c1c(-c2ccc(F)cc2)nc2cnc(N3CCOCC3)nc2n1C1CC1`: the Potency entry was “inactive”.
As for `CCNc1ncc2nc(-c3cn(C)c4ccccc34)c(=O)n(CCC#N)c2n1`, the entry is “inactive”; as for `Cc1cnc(CNc2nc(-c3c(C)noc3C)nc3ccccc23)cn1`, “inactive”.
The result for `CCNc1ncc2nc(-c3cccs3)c(=O)n(CCc3ccccc3)c2n1` reads “inactive”; that for `COc1ncc2nc(-c3ccc(F)cc3)c(=O)n(Cc3cccs3)c2n1`, “inactive”.
As for `c1csc(CNc2nc(-c3ccc4c(c3)OCO4)nc3ccccc23)c1`, the entry is “inactive”.
As for `COc1ccccc1-c1cc(-n2ccnc2)ncn1`, the Potency was 8.91 µM (active).
As for `CNc1ncncc1-c1ccccc1C(F)(F)F`, the entry is “inactive”.
